# Test results published in PubChem BioAssay AID435019 (Southern Research Specialized Biocontainment Screening …, 2010).
# Screen size: about 2,300 compounds; about 1,200 (52%) were called active. So high a share suggests a set chosen from earlier hits. The list shows a part of the results. Measured potencies and affinities stand elsewhere. Unmarked numbers belong to inactive results. How the calls were made is not given here.
# Assay: mammalian cell cytotoxicity, dose response, cytotoxicity control for M. tuberculosis inhibitor project (AID 435019);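 further: 0% = background wells and 100% = vehicle-treated cells; lower values mean fewer viable cells so more cytotoxicity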
# Conditions: cytotoxicity counter-screen; series mostly up to 40 µM; viability: at the top concentration
row,SMILES,viability
1,C/C(=N\NC(N)=S)c1ccc(Cl)s1,88.2%
2,O=C(NNc1ccc([N+](=O)[O-])cc1)c1ccco1,101%
3,O=C(C/C=N\OCc1ccc([N+](=O)[O-])cc1)Nc1ccc(F)cc1F,96.9%
4,CC1=C(C)C(=O)C(CCCCC#CCCCC#CCO)=C(C)C1=O,84.5%
5,CC1CCCCC1NC(=O)c1ccc2c(c1)[nH]c(=O)n2C1CCCC1 (stereo unspecified),94.4%
6,CCCCOC(=O)CSc1nnc(-c2ccc(Cl)cc2Cl)o1,95.3%
7,COc1ccc(-c2cc(O)cc(O)c2)cc1,84.8%
8,COc1ccc(N=Cc2c(O)cc(C)oc2=O)cc1,92.7%
9,Cn1c(N)c(C(=O)COC(=O)c2ccc([N+](=O)[O-])o2)c(=O)n(C)c1=O,87.2%
10,CSc1cccc(N=C2C(=O)Nc3ccccc32)c1,92.1%
11,Cc1ccc(Nc2nc(CSc3nnc(-c4cccs4)o3)cs2)cc1,86.8%
12,Fc1ccc(-c2nnc(CSc3nnc(-c4cccs4)o3)o2)cc1,95.8%
13,CCCNC(=S)Nc1ccc(Nc2ccccc2)cc1,83%
14,CCOC(=O)N1CCN(C(=O)CSc2nnc(-c3ccc(Cl)s3)o2)CC1,95.8%
15,COc1ccc(NC(=O)CN(C)CC(=O)Nc2sc3c(c2C(N)=O)CCC3)cc1,90.6%
16,CC1(C)CC(=O)C2=C(C1)OC(N)=C([N+](=O)[O-])C2c1ccc(C#N)s1 (stereo unspecified),84.6% [at 20 µM]
17,Clc1ccc(CSc2ncn[nH]2)cc1,88.4%
18,Nc1ccc(OCc2ccco2)cc1,89.3%
19,CCCn1nc(C(=O)NNC(=O)c2ccc(C)c(C)c2)c2ccccc2c1=O,99.7%

row,SMILES,viability
1,CCOC(=O)c1ccc(NC(=O)CCc2nc(-c3ccc(Cl)cc3)no2)cc1,92.1%
2,CCOC(=O)c1ccc(NC(=O)CSc2ccc(-c3cccnc3)nn2)cc1,98.3%
3,COc1cccc(/C=C/c2nc(C#N)c(NCC(C)C)o2)c1,95.4%
4,O=C(CCc1c[nH]c2ccccc12)N1CCN(S(=O)(=O)c2ccccc2)CC1,87.8%
5,CN(C)CCCN(C(=O)c1ccc([N+](=O)[O-])s1)c1nc2cc3c(cc2s1)OCCO3,86.4%
6,Cc1ccc(-n2nnc3c(=O)oc4ccccc4c32)cc1,98.7%
7,Oc1cccc(-c2nc3ccccc3s2)c1,92.2%
8,Cc1nc2sccn2c(=O)c1CCN1CCC(=C(c2ccccc2)c2ccc(F)cc2)CC1,89.2%
9,Nc1c(C(=O)NC2CCCCC2)nsc1C(=O)OCC(=O)NC1CCCCC1,94%
10,O=c1[nH]c(=O)n(C2CCCO2)cc1F (stereo unspecified),94.6%
11,NN/C(=C\[N+](=O)[O-])Nc1ccc(Cl)cc1,87.6%
12,Cc1ccc(CN2CCN(/N=C/c3ccc(Cl)c([N+](=O)[O-])c3)CC2)cc1,82.9%
13,CSc1ccc(CNC(=O)C2Cc3cc(S(=O)(=O)N4CCCCC4)ccc3N2C(C)=O)cc1 (stereo unspecified),90%
14,CC(C)CS(=O)(=O)C1=NN2C(=N)/C(=C\c3ccc(OC(=O)c4ccco4)cc3)C(=O)N=C2S1,88.1%
15,CCCOC(=O)c1ccc(-c2ccc(C=O)o2)cc1,87.9%
16,COC(=O)CC(=O)N1CCN(c2ccc(Cl)c(Cl)c2)CC1,86.9%
17,O/N=C/c1cn(-c2ccc(Cl)cc2)nn1,98%
18,CSCCOC(=O)COc1ccc(/C=N/NC(=O)c2c(Cl)cnn2C)cc1,102%
19,O=C1CCC(=O)N1CNc1ccc(Oc2ccccc2)cc1,88.9%

row,SMILES,viability
1,O/N=C/c1ccc2ccccc2c1,90.8%
2,Nc1cc(C(=O)OCC(=O)NNC(=O)c2cccs2)ccc1Cl,96.5%
3,CCCNc1nc(-c2cc(C(=O)Nc3ccccc3)on2)cc(C(C)C)n1,90.3%
4,CO/N=C(\Cn1ncc(N2CCCC2)c(Cl)c1=O)c1ccc(Cl)cc1,87.1%
5,O=C(COc1cc(O)c2c(=O)c3ccccc3oc2c1)OCc1ccccc1,101%
6,C=CCC1(CC=C)CCCN1C(=O)c1cc(COc2ccc(-n3cncn3)cc2)on1,64.9%
7,O=[N+]([O-])c1ccc(-c2csc(NN=C3CCCC3)n2)cc1,96.1%
8,Cn1nc(C(F)(F)F)c2cc(NC(=O)OCC(C)(C)C)sc21,90.9%
9,CCCCCCN=C1CC(C)(C)CC(=O)/C1=C(/O)CCC,83.1%
10,S=C(NCCc1ccccc1)NN=C1CCCCCC1,94.1%
11,Cc1occc1-c1nnc(SCC(=O)NCCc2ccccc2)o1,91.9%
12,O=S(Cc1ccc(Br)cc1)Cc1nnc(SCc2ccc(Cl)cc2)n1-c1ccccc1 (stereo unspecified),53.3%
13,O=C(COC(=O)c1cccs1)c1ccccc1,101%
14,COC(OC)c1ccnc(-c2ccc(OC(=O)c3cccs3)cc2)n1,92.7%
15,CCOC(=O)c1ccc(OC(=O)CCCCCN=C(N)N)cc1,94.7%
16,CC1(C)CC(=O)c2c(O)cc(OCc3ccc(Br)cc3)cc2O1,82.1%
17,CCOc1ccc(NC(=O)CCc2nnc3ccc(N4CCC(C)CC4)nn23)cc1,89%
18,Cc1ccc(C(C)C)c(OCC(=O)OCc2c(C)noc2C)c1,95.7%
